PubChem BioAssay
“And” between values parts separate entries of the source, which are not always exact repeats. Equal entries are not always repeated. The source made the active and inactive calls.

How the values were obtained:
[1] = small molecules captured by biotinylated probe aFSTL3 – biochemical, small-molecule microarray, fluorescence 635/667, stem cell growth factor project, primary screen (AID 1064); conditions: higher = more signal;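 also: measures binding of the biotinylated anti-FSTL3 antibody to printed compounds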
[2] = binders from COS7 lysate, DM2A8 probe, primary screen, torsin A project, cell lysate, small-molecule microarray, fluorescence 635/667 (AID 1065); conditions: higher = more signal, COS7 lysate expressing mutant human TOR1A
[3] = small molecules captured by biotinylated probe aFGF2 – biochemical, small-molecule microarray, fluorescence 635/667, stem cell growth factor project, primary screen (AID 1067); conditions: higher = more signal;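 also: measures binding of biotinylated aFGF2 protein to printed compounds on slides; z-score merges feature fluorescence and signal-to-noise across triplicate slides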
[4] = small molecules captured by biotinylated probe aFGF10 – biochemical, small-molecule microarray, fluorescence 635/667, stem cell growth factor project, primary screen (AID 1071); conditions: higher = more signal;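 also: score merges 667 nm spot intensity and signal to noise from triplicate slides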
[5] = biological target: Neurogenic locus notch homolog protein 2 (Homo sapiens) (UniProt Q04721); experiment: small molecules binding Notch2 protein – biochemical, small-molecule microarray, 635 nm fluorescence, stem cell growth factors, primary screen (AID 1073); conditions: higher = more signal
Chain of Neurogenic locus notch homolog protein 2 (Homo sapiens) (Q04721 whole entry, looked up, canonical isoform): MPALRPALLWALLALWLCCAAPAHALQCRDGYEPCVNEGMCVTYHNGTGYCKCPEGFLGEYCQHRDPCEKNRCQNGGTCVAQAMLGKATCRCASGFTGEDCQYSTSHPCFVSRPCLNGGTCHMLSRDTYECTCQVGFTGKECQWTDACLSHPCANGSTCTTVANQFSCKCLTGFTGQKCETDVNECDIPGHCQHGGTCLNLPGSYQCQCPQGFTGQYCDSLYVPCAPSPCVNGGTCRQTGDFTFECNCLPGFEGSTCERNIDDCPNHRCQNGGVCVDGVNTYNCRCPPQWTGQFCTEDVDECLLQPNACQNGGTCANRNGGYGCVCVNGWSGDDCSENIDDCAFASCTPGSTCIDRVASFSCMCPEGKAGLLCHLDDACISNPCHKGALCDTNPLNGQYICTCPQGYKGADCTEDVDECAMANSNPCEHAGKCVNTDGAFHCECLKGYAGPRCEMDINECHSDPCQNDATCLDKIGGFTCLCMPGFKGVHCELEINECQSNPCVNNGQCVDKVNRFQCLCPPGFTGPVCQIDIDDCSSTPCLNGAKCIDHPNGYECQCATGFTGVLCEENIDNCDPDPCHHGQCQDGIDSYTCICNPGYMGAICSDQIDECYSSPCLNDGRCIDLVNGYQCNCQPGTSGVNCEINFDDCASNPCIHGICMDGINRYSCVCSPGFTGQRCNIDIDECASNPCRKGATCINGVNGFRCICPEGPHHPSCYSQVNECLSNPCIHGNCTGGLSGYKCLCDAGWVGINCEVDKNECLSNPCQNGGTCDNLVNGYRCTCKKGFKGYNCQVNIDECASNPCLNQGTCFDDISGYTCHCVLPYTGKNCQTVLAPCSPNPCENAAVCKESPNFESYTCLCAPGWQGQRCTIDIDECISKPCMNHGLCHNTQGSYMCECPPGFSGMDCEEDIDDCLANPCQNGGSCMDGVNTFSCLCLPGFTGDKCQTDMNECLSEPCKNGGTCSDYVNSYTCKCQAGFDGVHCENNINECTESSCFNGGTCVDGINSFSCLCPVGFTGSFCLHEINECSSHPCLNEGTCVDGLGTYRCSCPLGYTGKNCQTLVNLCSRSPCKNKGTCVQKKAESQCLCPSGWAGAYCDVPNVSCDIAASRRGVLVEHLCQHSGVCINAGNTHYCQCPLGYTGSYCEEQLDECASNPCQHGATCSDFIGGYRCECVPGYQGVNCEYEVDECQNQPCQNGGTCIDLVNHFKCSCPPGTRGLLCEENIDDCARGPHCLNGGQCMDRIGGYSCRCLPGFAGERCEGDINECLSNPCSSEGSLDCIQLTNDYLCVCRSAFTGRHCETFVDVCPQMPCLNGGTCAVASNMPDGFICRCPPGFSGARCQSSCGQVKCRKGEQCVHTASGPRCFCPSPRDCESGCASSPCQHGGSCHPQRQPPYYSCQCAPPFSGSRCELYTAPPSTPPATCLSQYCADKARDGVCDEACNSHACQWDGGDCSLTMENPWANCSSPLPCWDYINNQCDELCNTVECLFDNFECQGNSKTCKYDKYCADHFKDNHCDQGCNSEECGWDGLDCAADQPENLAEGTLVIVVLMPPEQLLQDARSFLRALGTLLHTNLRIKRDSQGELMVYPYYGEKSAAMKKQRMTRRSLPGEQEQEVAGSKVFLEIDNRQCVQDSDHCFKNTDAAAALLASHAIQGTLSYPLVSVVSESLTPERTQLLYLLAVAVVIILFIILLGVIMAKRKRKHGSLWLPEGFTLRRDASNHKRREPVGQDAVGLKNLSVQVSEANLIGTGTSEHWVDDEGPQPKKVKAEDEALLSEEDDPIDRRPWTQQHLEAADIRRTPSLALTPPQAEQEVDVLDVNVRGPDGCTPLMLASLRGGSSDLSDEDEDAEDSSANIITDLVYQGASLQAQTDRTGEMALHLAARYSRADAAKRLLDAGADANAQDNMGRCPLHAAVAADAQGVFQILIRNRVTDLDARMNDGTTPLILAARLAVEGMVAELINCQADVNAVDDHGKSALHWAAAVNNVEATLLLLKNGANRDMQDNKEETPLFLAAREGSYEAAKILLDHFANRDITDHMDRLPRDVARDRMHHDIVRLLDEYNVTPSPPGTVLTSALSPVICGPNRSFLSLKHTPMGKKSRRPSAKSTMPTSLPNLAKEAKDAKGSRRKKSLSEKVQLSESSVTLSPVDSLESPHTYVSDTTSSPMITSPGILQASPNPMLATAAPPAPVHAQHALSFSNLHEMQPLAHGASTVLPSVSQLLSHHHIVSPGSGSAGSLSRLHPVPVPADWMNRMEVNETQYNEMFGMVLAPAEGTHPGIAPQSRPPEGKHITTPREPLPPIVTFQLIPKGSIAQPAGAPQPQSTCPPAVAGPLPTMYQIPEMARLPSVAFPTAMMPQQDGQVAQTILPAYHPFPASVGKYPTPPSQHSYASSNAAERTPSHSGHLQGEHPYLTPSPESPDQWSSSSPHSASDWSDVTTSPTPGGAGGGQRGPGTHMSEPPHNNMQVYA

[6] = biological target: Pro-neuregulin-1, membrane-bound isoform (Homo sapiens) (UniProt Q02297); experiment: small molecules binding neuregulin-1 protein – biochemical, small-molecule microarray, fluorescence 635/667, psychiatric disease protein project, primary screen (AID 1075); conditions: NRG1 binding, 635 nm fluorescence, higher = more signal;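 also: score combines 667 nm spot fluorescence with signal to noise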
Chain of Pro-neuregulin-1, membrane-bound isoform (Homo sapiens) (Q02297 whole entry, looked up, the tested form may be a part, canonical isoform): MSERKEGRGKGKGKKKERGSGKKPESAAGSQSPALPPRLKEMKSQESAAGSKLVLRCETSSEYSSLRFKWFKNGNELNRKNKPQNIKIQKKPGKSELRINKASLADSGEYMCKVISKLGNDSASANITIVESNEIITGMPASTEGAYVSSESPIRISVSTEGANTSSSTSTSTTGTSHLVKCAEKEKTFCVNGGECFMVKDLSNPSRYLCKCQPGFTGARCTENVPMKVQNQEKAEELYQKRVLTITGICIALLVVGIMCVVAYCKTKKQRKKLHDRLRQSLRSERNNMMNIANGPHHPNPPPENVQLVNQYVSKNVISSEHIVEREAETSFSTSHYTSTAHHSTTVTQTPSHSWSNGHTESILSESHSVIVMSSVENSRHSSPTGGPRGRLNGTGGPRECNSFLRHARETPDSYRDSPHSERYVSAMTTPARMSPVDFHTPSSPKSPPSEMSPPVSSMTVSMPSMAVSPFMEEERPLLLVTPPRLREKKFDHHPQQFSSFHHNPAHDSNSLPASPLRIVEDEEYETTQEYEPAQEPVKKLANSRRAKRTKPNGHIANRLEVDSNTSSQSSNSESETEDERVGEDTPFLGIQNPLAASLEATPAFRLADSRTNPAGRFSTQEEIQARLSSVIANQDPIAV

[7] = tested on: Neuregulin-1 EGF-like domain; experiment: small molecules binding NRG1 EGF domain – biochemical, small-molecule microarray, 635 nm fluorescence, primary screen (AID 1081); conditions: higher = more signal;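 also: binding of the protein to compounds printed on small-molecule microarray slides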
[8] = FRG1 expression reporter modulators in myotubes – cell-based, C2C12 myotubes, firefly/Renilla luciferase, luminescence, FRG1 inhibition for FSHD, primary screen (AID 1084); conditions: FRG1 promoter luciferase, higher = more signal, called active from +8 up or from −8 down
[9] = small molecules captured by biotinylated probe aFST – biochemical, small-molecule microarray, fluorescence 635/667, stem cell growth factor project, primary screen (AID 1086); conditions: higher = more signal;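 also: score merges 667 nm fluorescence with signal-to-noise of each printed compound spot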
[10] = binders of probe aHhip on microarray, primary screen, stem cell growth factor project, biochemical, small-molecule microarray, fluorescence 635/667 (AID 1087); conditions: higher = more signal;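 also: score merges spot fluorescence at 667nm with spot signal to noise ratio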

SMILES	composite z-score [1]	composite z-score [2]	composite z-score [3]	composite z-score [4]	composite z-score [5]	composite z-score [6]	composite z-score [7]	z-score [8]	composite z-score [9]	composite z-score [10]
COC(=O)C1=C(C)N(Cc2ccccc2)C2=C3C(=O)CCC[C@@H]3[C@@](O)(C(=O)OC)C(=O)N2[C@@H]1c1ccccc1	-0.438 and -0.212	0.999 and -0.117	-0.122 and -0.0125	0.482 and 0.544	0.723 and 0.6	-0.046 and -0.158	0.211 and 0.476	-0.403 (inactive) and 0.0176 (inactive)	0.325 and 0.107	0.136 and -0.0994
COC(=O)[C@@]1(Cc2ccc(OC)cc2)[C@H]2c3cc(C(=O)N(C)C)n(Cc4ccc(O)c(OC)c4)c3C[C@H]2CN1C(=O)c1ccccc1	0.332 and 0.233	0.703 and 0.13	-0.169 and 0.176	0.123 and 1.17	1.64 and 1.68	2.15 and 1.85	1.32 and 1.22	2.53 (inactive) and -0.466 (inactive)	0.808 and 1.15	0.329 and 0.483
C=CC[C@@H](O)c1ccc(O)c2ccccc12	0.16 and -0.247	0.571 and 0.234	-0.0422 and -0.0676	0.184 and 0.262	0.116 and 0.328	0.66 and 0.282	1.18 and 1.26	0.0604 (inactive) and 1.27 (inactive)	0.42 and 0.0926	0.72 and -0.0237
C=CCN(C(=O)C1N(C(C)(C)CO)C(=O)C2C(C(=O)O)C3C=CC21O3)C(C)(C)C (stereo not given)	0.974 and 1.67	-1.54 and -0.705	-0.232 and -0.112	-1.48 and 0.207	-2.19 and -1.87	-0.396 and 0.389	0.154 and 1.46	0.198 (inactive) and -0.0048 (inactive)	-1.37 and -1.24	-0.427 and -0.0994
C=CCN(CCCC)C(=O)C1N(CCOCCO)C(=O)C2C(C(=O)O)C3C=CC21O3 (stereo not given)	0.398 and 0.725	-1.98 and -0.776	-0.209 and -0.116	-1.13 and -0.467	-1.17 and -2.39	1.64 and -0.729	1.61 and 1.51	0.75 (inactive) and 0.0827 (inactive)	-0.792 and -1.02	-0.169 and -0.306
C[N+](C)(C)CCCCCCNC(=O)[C@@H]1C[C@@H]2C(=O)N[C@@H](CCCC[N+](C)(C)C)C(=O)N2[C@@H]1c1ccc(O)cc1	0.245 and -0.175	0.0279 and -0.0321	-0.12 and -0.181	0.0015 and -0.155	-0.423 and -0.213	0.142 and 1.11	1.35 and 1.36	0.403 (inactive) and 2.73 (inactive)	-0.12 and -0.0447	-0.206 and -0.266
Cc1cc2c(nc1C)CCCN2CC(C)ON=C[C@@H](C)[C@H](OCc1ccccc1)C(C)C (stereo not given in full)	-0.461	0.478	-0.0724	-0.0706	-0.461	-0.869	-0.868	-0.201 (inactive)	0.374	0.102
COC(=O)C1=C(C)N(Cc2ccccc2)[C@]23O[C@](C(=O)OC)(C(=O)N2[C@@H]1c1ccccc1)[C@H]1C(=O)N(C)C(=O)[C@H]13	-0.342 and -0.556	0.117 and 0.134	-0.137 and -0.0212	0.566 and 0.842	0.585 and 0.405	1.14 and -0.0494	1.17 and 0.892	-0.564 (inactive) and 0.0169 (inactive)	0.271 and 0.2	0.0439 and -0.121
CC(C)=NOC[C@@H](O)COCc1ccco1	-0.0008	2.26	-0.0924	0.0026	-1.37	0.126	-0.603	0.929 (inactive)	-0.549	-0.0645
C=CCN(CCCCC)C(=O)C(c1cccs1)N(C(=O)/C=C\C(=O)O)c1c(Cl)cccc1CO (stereo not given)	0.0175 and 0.264	-0.764 and -0.654	-0.21 and -0.122	-1.57 and -1.12	-2.35 and -1.74	1.12 and -0.954	0.683 and 0.526	-0.383 (inactive) and 0.395 (inactive)	-0.655 and -1.1	-0.128 and -0.323
C=CCN(C(=O)C1N(CCCCCCO)C(=O)C2C(C(=O)O)C3C=CC21O3)C(C)(C)C (stereo not given)	0.619 and 0.997	-1.01 and -1.12	-0.159 and -0.313	-1.58 and -1.55	-1.01 and -1.71	1.07 and -0.354	-0.192 and 0.886	3.01 (inactive) and 0.174 (inactive)	-0.492 and -1.5	-0.169 and 0.0373
CC(C)CON=C1C[C@@H](O)[C@@H](O)[C@@H]2[C@@H]3C(=O)N(c4cccc(Oc5ccccc5)c4)C(=O)[C@@H]3CC[C@H]12	-0.273	0.459	-0.179	0.253	0.547	0.685	0.781	-0.423 (inactive)	0.769	-0.0645
C=CC[C@@H](O)c1ccc(OCCO)cc1	0.137 and 0.75	-0.827 and -0.804	-0.0908 and -0.279	-0.0284 and -0.887	-1.41 and -2.02	-0.773 and -0.567	-0.0171 and 0.209	0.373 (inactive) and 1.07 (inactive)	-0.871 and -1.16	-0.184 and -0.134
C=C[C@@H](C)[C@@H](O)c1ccc(O)c2ccccc12	0.306 and 0.254	-0.54 and -0.797	-0.105 and -0.154	-0.262 and -0.0511	-1.51 and -1.17	-0.775 and -0.178	-0.377 and 0.98	1.07 (inactive) and 0.849 (inactive)	-0.774 and -0.854	-0.287 and -0.184
CC(C)OC(=O)C=C1C[C@@H](c2ccccc2)O[C@@H](c2ccccc2)O1	-0.682 and -0.0971	0.935 and 1.2	-0.0695 and 0.0305	1.04 and 1.05	1.45 and 1.59	0.482 and 1.23	1.1 and 1.18	-0.778 (inactive) and -0.828 (inactive)	0.904 and 0.743	0.194 and 0.126
C=CCN(Cc1ccccc1)C(=O)C(c1cccs1)N(C(=O)/C=C\C(=O)O)c1c(Cl)cccc1CO (stereo not given)	0.233 and 1.13	-0.778 and -1.07	-0.241 and -0.193	-1.08 and -2.14	-1.53 and -2.16	-0.984 and -1.12	0.462 and -0.851	-0.0406 (inactive) and 0.885 (inactive)	-1.91 and -1.01	-0.549 and -0.38
CC(CO)N1C(=O)[C@@H]2C3C(=O)OCCC=C[C@H]3OC23C=CCN(C(C)(C)C)C(=O)[C@@H]13 (stereo not given in full)	0.589 and 0.169	-0.848 and -0.0168	-0.158 and -0.0296	-0.884 and 0.546	-1.01 and 0.13	-0.551 and 0.91	0.369 and 1.41	0.714 (inactive) and 0.355 (inactive)	-0.547 and -0.0366	-0.134 and 0.0749
C=CCN(CCCCC)C(=O)C1N(CCCCCCO)C(=O)C2C(C(=O)O)C3C=CC21O3 (stereo not given)	1.25 and 0.679	-0.833 and -1.2	-0.2 and -0.248	-1.43 and -1.82	-2.1 and -1.82	-0.54 and 0.234	1.07 and 1.32	-0.0502 (inactive) and -0.095 (inactive)	-0.855 and -1.02	-0.331 and -0.287
C[N+](C)(C)CCCCNC(=O)[C@@H]1C[C@@H]2C(=O)N[C@@H](CCCC[N+](C)(C)C)C(=O)N2[C@@H]1c1cccc(OCCO)c1	-0.0301 and -0.304	2.1 and 2.23	-0.0909 and -0.0573	1.07 and 1.2	0.556 and 0.0462	-0.181 and -0.179	1.07 and 1.16	-0.101 (inactive) and 0.844 (inactive)	0.311 and 0.464	0.463 and -0.0994
CCOC(=O)[C@H](CC(C)C)NC(=O)CCC1CC(OC(=O)NCc2cccc3ccccc23)CC2(CCCC(COC(=O)NCc3ccccc3)O2)O1 (stereo not given in full)	-0.289	-0.0297	-0.116	0.129	-0.362	-0.421	-0.0852	2.99 (inactive)	-0.0955	-0.143
O=C(NN=C1C[C@@H](O)[C@@H](O)[C@@H]2[C@@H]3C(=O)N(Cc4ccc5c(c4)OCO5)C(=O)[C@@H]3CC[C@H]12)OCc1ccccc1	-0.196	1.64	-0.025	-0.348	0.64	-1.21	-1.43	-0.0282 (inactive)	0.965	-0.387
C[C@@H]1CN2[C@@H](CC[C@@H](C)[C@@H]2c2ccc(Br)cc2)C(=O)O1	-0.267 and -0.0033	-0.0199 and 0.174	-0.116 and -0.0583	0.215 and 0.604	0.275 and 0.18	-0.368 and 0.158	-0.704 and -0.829	-0.735 (inactive) and -1.38 (inactive)	-0.145 and 0.0701	-0.0994 and -0.274
COC(=O)C1=C(C)N(Cc2ccccc2)C2=C(C(=O)c3ccccc3)[C@H](c3ccccc3)[C@@](O)(C(=O)OC)C(=O)N2[C@@H]1c1ccccc1	-0.195 and -0.325	-0.16 and 0.0962	-0.0759 and -0.0691	0.429 and 0.387	0.98 and 0.272	0.296 and -0.085	0.672 and 0.253	-0.363 (inactive) and 0.429 (inactive)	0.128 and 0.0478	-0.236 and 0.625
CCC[C@@H]1C[C@@]1(CCC)[C@@H](NC(=O)c1ccc(-c2ccccc2)cc1)c1cccc(Cl)c1	2.36 and 0.236	0.995 and -0.712	0.736 and -0.171	-0.636 and 0.226	-1.01 and 1.53	-0.612 and 1.2	-0.62 and 1.11	-1 (inactive) and 0.245 (inactive)	1.96 and 0.48	2.73 and 0.663
Cc1ccc(S(=O)(=O)N[C@H]2COC(=O)[C@@H](Cc3ccccc3)NC(=O)[C@@H](C)COC(=O)CC=C[C@@H]2C)cc1	-0.547 and -0.267	0.811 and 0.656	-0.177 and -0.145	0.0514 and 0.209	-0.311 and 0.0627	-0.355 and -0.215	-0.721 and 0.219	1.23 (inactive) and 1.04 (inactive)	-0.169 and -0.0364	-0.429 and -0.0994
C=CCN(CCCCC)C(=O)C1N(C(C)(C)CO)C(=O)C2C(C(=O)O)C3C=CC21O3 (stereo not given)	0.215 and 0.754	-0.806 and -0.866	-0.223 and -0.193	-1.26 and -2.17	-1.64 and -2.02	-0.729 and 1.18	-0.369 and -0.726	0.521 (inactive) and 1.02 (inactive)	-2.01 and -0.558	-0.261 and 0.0274
C=CC[C@@H](O)c1ccc(O)c(F)c1	1.77 and 0.459	0.897 and -0.727	-0.0695 and -0.194	-0.03 and -1.69	-1.42 and -2.14	-0.627 and -0.0657	0.684 and 0.704	0.572 (inactive) and -1.4 (inactive)	-0.922 and -0.799	-0.132 and 0.0392
C=CCN(CCCC)C(=O)C1N(C(C)(C)CO)C(=O)C2C(C(=O)O)C3C=CC21O3 (stereo not given)	0.501 and 0.858	-0.796 and -1.83	-0.249 and -0.252	-1.94 and -1.01	-1.33 and -1.67	1.06 and -1.21	0.111 and -0.645	1.4 (inactive) and 0.963 (inactive)	-1.12 and -0.587	-0.204 and -0.0645
